About 83,000 compounds went through this panel and 20% of them were active in at least one assay; those are over-represented in the sample as a whole.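 Plates (96-well) were seeded with cells, treated with compound at one concentration, and incubated for 48 hours before percent growth was determined.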 A number with no mark means an inactive call. Activity calls are given as the source filed them. How the source made its calls: active means growth percent below 10; inactive means the rest.
Columns and labels:
Experiment in all cases: NCI-60 one-dose screen, 48 h (100 = growth as untreated, 0 = no growth, -100 = all killed)
Conditions in all cases: 10 µM unless noted
NCI-H23 lung = test system: NCI-H23 lung
NCI-H226 lung = test system: NCI-H226 lung
NCI-H322M lung = test system: NCI-H322M lung
HOP-62 NSCLC = test system: HOP-62 NSCLC
NCI-H460 lung = test system: NCI-H460 lung
HOP-92 NSCLC = test system: HOP-92 NSCLC
NCI-H522 lung = test system: NCI-H522 lung
A549/ATCC NSCLC = test system: A549/ATCC NSCLC
786-0 renal = test system: 786-0 renal
COLO 205 colon = test system: COLO 205 colon
DU-145 prostate = test system: DU-145 prostate
K-562 leukemia = test system: K-562 leukemia
MALME-3M melanoma = test system: MALME-3M melanoma
MDA-MB-231 breast = test system: MDA-MB-231 breast
RXF 393 renal = test system: RXF 393 renal
SF-268 CNS = test system: SF-268 CNS
SF-295 CNS = test system: SF-295 CNS
SF-539 CNS = test system: SF-539 CNS
UACC-257 melanoma = test system: UACC-257 melanoma
M14 melanoma = test system: M14 melanoma

Row | Compound | growth (NCI-H23 lung) | growth (NCI-H226 lung) [%] | growth (NCI-H322M lung) [%] | growth (HOP-62 NSCLC) | growth (NCI-H460 lung) | growth (HOP-92 NSCLC) | growth (NCI-H522 lung) | growth (A549/ATCC NSCLC) | growth (786-0 renal) | growth (COLO 205 colon) | growth (DU-145 prostate) [%] | growth (K-562 leukemia) | growth (MALME-3M melanoma) | growth (MDA-MB-231 breast) | growth (RXF 393 renal) | growth (SF-268 CNS) | growth (SF-295 CNS) | growth (SF-539 CNS) | growth (UACC-257 melanoma) | growth (M14 melanoma)
1 | CCCCCCNC(=O)Oc1ccc(/C(=C(/C)c2ccc(Cl)cc2)c2ccc(OCCN3CCCCCC3)cc2)cc1 | 52.2% | 83.2 | 96.8 | 76.8% | 40.9% | 83.6% | 92.3% | 74.3% | 63.7% | 45.7% | 86.3 | 8.93% (active) | 75.4% | 76.1% | 44.1% | 77.2% | 70% | 67% | 75.1% | 30.9%
2 | CCN(CC)CCOc1ccc(C(=C(C)c2ccc(OC)cc2)c2ccc(OCCN(CC)CC)cc2)cc1 | 57.8% | 61.2 | 33.5 | 4.72% (active) | 1.96% (active) | -4.16% (active) | -4.16% (active) | 12.3% | -51.1% (active) | -56.5% (active) | 37.8 | -12.4% (active) | -92.1% (active) | -54.3% (active) | -77.8% (active) | 6.51% (active) | -64.1% (active) | -88.2% (active) | -67.2% (active) | -70.4% (active)
3 | CCCC[n+]1ccc(SCC(=O)n2ccc3ccccc32)c2ccccc21 | 74.5% | 71.1 | 96.4 | 103% | 97.8% | 138% | 83.2% | 87.5% | 106% | 99.8% | 94.6 | 66.9% | 95.9% | 92.4% | 94.9% | 101% | 96.5% | 103% | 95.7% | 98.8%
4 | O=C(Nc1ccc(Cl)c(C(F)(F)F)c1)Nc1ccc2oc(=O)ccc2c1 | 4.85% (active) | 26.6 | 60.5 | 73.4% | 18.1% | -1.84% (active) | 20.3% | 39.8% | 70.3% | 58% | 40.5 | 19.1% | 42.6% | 69.3% | 89.2% | 65% | 5.31% (active) | 63.3% | 64.4% | 49.6%
5 | O=C(CSc1nc2ccccc2c(=O)n1-c1ccccc1)N/N=C/c1ccc(Oc2ccc(Br)cc2)cc1 | 49.9% | 77.6 | 86.8 | 63.9% | 28% | 73% | 48.5% | 42.2% | 46% | 44.4% | 38.3 | 62.5% | 54.9% | 50.9% | 62.2% | 84.3% | 83.7% | 68.7% | 93.7% | 56.3%
6 | Fc1ccc(-c2cn3c(-c4c[nH]c5ccc(Br)cc45)csc3n2)cc1 | 30.4% | 59.8 | 81.4 | 34.8% | 52.9% | 22.2% | 85.1% | 78.6% | 97.2% | 76.9% | 67.4 | 90.3% | 51.4% | 15.5% | 79.6% | 50.9% | 64.1% | 34.3% | 93.5% | 67.4%
7 | c1ccc(-c2cn3c(-c4c[nH]c5ccccc45)csc3n2)cc1 | 57.8% | 80.4 | 85.4 | 91.3% | 60.8% | -1.71% (active) | 51% | 92% | 99.5% | 83.5% | 94 | 36.5% | 69.6% | 61.7% | 83.2% | 79.6% | 77.6% | 81.9% | 54.2% | 73%
8 | CC(=C(c1ccc(OCCN2CCCC2)cc1)c1ccc(OCCN2CCCC2)cc1)c1ccc(Cl)cc1 | 60.7% | 80 | 15.6 | -68.7% (active) | -52.2% (active) | -1.74% (active) | -48.5% (active) | -61.8% (active) | -85.9% (active) | -74.4% (active) | 25.8 | -43.6% (active) | -85.9% (active) | -68.1% (active) | -74.7% (active) | -23.1% (active) | -63.7% (active) | -87.1% (active) | -73.6% (active) | -84.5% (active)

— PubChem BioAssay (NCI)
